Source: PubChem BioAssay
D2 ag-1: agonists of human D2 dopamine receptor (beta-arrestin); P14416; DiscoveRx PathHunter D2 beta-arrestin, luminescence, 90 min; 100% = 57 uM dopamine signal; activation, % (concentration not given with the values); 0.084% of 360,000 active; in the data active = activation above about 40%; inconclusive = between about 15% and that limit
Target sequence (P14416 whole entry, looked up): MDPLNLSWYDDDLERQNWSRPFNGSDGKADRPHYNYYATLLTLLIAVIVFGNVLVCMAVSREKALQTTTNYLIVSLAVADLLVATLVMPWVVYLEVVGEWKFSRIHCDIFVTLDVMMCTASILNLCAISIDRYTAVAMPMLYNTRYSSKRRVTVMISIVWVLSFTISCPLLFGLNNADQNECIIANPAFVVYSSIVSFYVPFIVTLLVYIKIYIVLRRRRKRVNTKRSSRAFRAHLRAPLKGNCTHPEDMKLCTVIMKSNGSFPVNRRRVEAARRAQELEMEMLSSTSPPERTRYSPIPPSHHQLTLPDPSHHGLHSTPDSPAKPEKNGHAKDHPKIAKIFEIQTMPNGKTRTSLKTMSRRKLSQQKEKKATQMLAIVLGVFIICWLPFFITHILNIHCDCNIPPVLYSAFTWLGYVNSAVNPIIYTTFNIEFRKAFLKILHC
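Agonist mode: compounds alone added to overnight-plated D2 PathHunter cells for 90 min at 37 C, with 57 uM final dopamine (EC100) defining full response. Beta-arrestin recruitment detected by chemiluminescent reagent, read after 1 h at ambient temperature.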
D2 PAM-1: positive allosteric modulators of human D2 dopamine receptor | P14416 | DiscoveRx D2 beta-arrestin cells, luminescence, 90 min; 100% = 57 uM dopamine signal | potentiation, % (test concentration not listed) | 0.23% of 360,000 active; in the data active = potentiation above about 50%; inconclusive = mostly about 30% to 49%
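PathHunter beta-arrestin assay in DiscoveRx D2 cells. Compounds were added with an EC20 of dopamine (50 nM final) for 90 min at 37 deg C. Luminescence was read 1 h after detection reagent, with 57 uM dopamine as the EC100 control.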
D2 ag-2: D2 dopamine receptor (human) agonism | P14416 | HEK293 T-REx D2 cells, calcium flux agonist mode | activation, % at 2 µM | 0.53% of 340,000 active | AID 485358;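 active = activation over 3 SD above normal in the single-dose calcium agonist read, cut at about 30% in these data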; also: 0% is about no effect
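HEK293 Trex D2 cells, tetracycline-induced, o/n 30 C 5% CO2; no-wash Ca dye, RT 30–90 min; 10-cycle baseline, 23 nl cpd added, kinetic Ca read 180 s; agonist hits = positive Ca response.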
D2 antagonist: D2 dopamine receptor (human) antagonism; P14416; HEK293 TREx D2 cells, calcium flux, dopamine EC80; inhibition, % at 10 µM; 2% of 340,000 active; AID 485344; in the data active = inhibition above about 30%; inactive = below that, where a call was filed; also: 0% is about no effect
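Compounds are added to dye-loaded, induced HEK293 T-REx cells coupled to calcium release via D2; after a 3 min kinetic read an EC80 dopamine stimulus is given and fluorescence is recorded for 3 more min.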
D2 PAM-2: positive allosteric modulators of human D2 dopamine receptor. AID 485347. 0.34% of 340,000 active. P14416. potentiation, % at 10 µM. HEK293 T-REx D2, calcium flux, EC20 dopamine potentiation;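 active = potentiation over 3 SD above the plate norm, cut at about 30% in these data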; also: 0% is about no effect
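Tetracycline-induced HEK293 T-REx cells force-coupled to calcium signalling expressed D2; compounds were pin-added after a 10 s baseline, read kinetically 180 s, then an EC20 dopamine challenge followed with a further 180 s calcium read.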
* = called active by the depositor. In the library only some 2.4% were active in any assay of this set; here they are far more common.

`O=C(Nc1ccc2c(c1)OCCO2)c1cc2ccccc2o1` gave D2 ag-1 0, D2 PAM-1 -18, D2 ag-2 -1, D2 antagonist 33* and D2 PAM-2 -6.
`Cc1cccn2c(=O)c3cc(C#N)c(=O)n(-c4nnc(SCc5ccccc5F)s4)c3nc12` gave D2 ag-2 1 and D2 PAM-2 0.
Cc1cccc(C)c1NC(=O)Cn1c(=O)n(Cc2ccco2)c(=O)c2ccc(C(=O)NC3CCCC3)cc21 was read as D2 ag-2 0 and D2 PAM-2 5.
Cc1cc(C(=O)N2CCN(c3cccc(C)c3C)CC2)c2c(C)nn(-c3ccccc3)c2n1 was read as D2 ag-2 1 and D2 PAM-2 3.
`Cn1c(=O)[nH]c(=O)c2c1nc(CN1CCN(c3ccccc3F)CC1)n2CCCc1ccccc1` gave D2 ag-1 1, D2 PAM-1 -21, D2 ag-2 0, D2 antagonist -14 and D2 PAM-2 32*.
COc1cc(CN2CCN(CCc3ccccc3)C(CCO)C2)cc(OC)c1 (stereo not given) was read as D2 ag-1 -7, D2 PAM-1 -50, D2 ag-2 0, D2 antagonist 19 and D2 PAM-2 -16.
For COc1ccc(C)cc1NC(=O)C(=O)NCCc1csc2nc(-c3ccccc3F)nn12 the results were D2 ag-2 -1 and D2 PAM-2 0.
`Cc1ccc(S(=O)(=O)C(CNS(=O)(=O)c2ccc(F)c(C)c2)c2cccs2)cc1` (stereo not given) gave D2 ag-2 0 and D2 PAM-2 2.
CCCCNC(=O)Cc1coc2ccc3ccccc3c12 was read as D2 ag-1 0, D2 PAM-1 -4, D2 ag-2 1, D2 antagonist -9 and D2 PAM-2 33*.
Screening Cc1c(Cl)ccc2c(C(=O)O)cc(-c3ccccc3)nc12 returned D2 ag-1 -5, D2 PAM-1 -5, D2 ag-2 -2, D2 antagonist 52* and D2 PAM-2 -14.
CCC(=O)N/N=C/c1ccc(OS(=O)(=O)c2ccccc2)cc1 was read as D2 ag-1 3, D2 PAM-1 -2, D2 ag-2 -1, D2 antagonist -30 and D2 PAM-2 1.
For O=C(Oc1ccc2ccccc2c1)c1ccco1 the results were D2 ag-1 -3, D2 PAM-1 2, D2 ag-2 0, D2 antagonist -7 and D2 PAM-2 -6.
`COc1ccccc1CN1CC(C(=O)NCc2cccc(Cl)c2)CCC1=O` (stereo not given) gave D2 ag-1 -3, D2 PAM-1 -6, D2 ag-2 0, D2 antagonist 36* and D2 PAM-2 -10.
For O=C(c1ccco1)N1CCCC(N2CCN(c3ccccc3F)CC2)C1 (stereo not given) the results were D2 ag-1 -2, D2 PAM-1 -41, D2 ag-2 8, D2 antagonist -18 and D2 PAM-2 -11.
`CC(C)c1ccc(C2N=C(N)Nc3nc4ccccc4n32)cc1` (stereo not given) gave D2 ag-2 -2 and D2 PAM-2 1.
Screening Nc1ccccc1C(=O)NCc1ccc(Cl)cc1 returned D2 ag-1 2, D2 PAM-1 8, D2 ag-2 27, D2 antagonist 30* and D2 PAM-2 1.
CC(=O)Nc1ccc(S(=O)(=O)Nc2ccc(F)c([N+](=O)[O-])c2)cc1 was read as D2 ag-1 -9, D2 PAM-1 1, D2 ag-2 2, D2 antagonist 43* and D2 PAM-2 -14.
Screening Cc1cc(C)cc(NC(=O)CN2CCN(c3ccccn3)CC2)c1 returned D2 ag-1 2, D2 PAM-1 -25, D2 ag-2 3, D2 antagonist 16 and D2 PAM-2 12.
COc1ccc(N2C(=O)CSC23C(=O)N(CC(=O)NC2CCCCC2)c2ccccc23)cc1 (stereo not given) was read as D2 ag-2 -1 and D2 PAM-2 -8.
O=C(NC1=NCCS1)c1cccc(S(=O)(=O)N2CCOCC2)c1 was read as D2 ag-1 0, D2 PAM-1 -4, D2 ag-2 0, D2 antagonist 34* and D2 PAM-2 -8.
Cn1cccc1-c1cc(C(=O)N/N=C/c2ccc(Cl)cc2)[nH]n1 was read as D2 ag-1 3, D2 PAM-1 -8, D2 ag-2 -1, D2 antagonist 35* and D2 PAM-2 -20.
For Cc1ccc(S(=O)(=O)NCC(=O)OC(C)C(=O)c2ccccc2)cc1 (stereo not given) the results were D2 ag-1 -6, D2 PAM-1 -17, D2 ag-2 0, D2 antagonist 31* and D2 PAM-2 -2.
`Cc1cc(C)c2sc(NNC(=O)C3COc4ccccc4O3)nc2c1` (stereo not given) gave D2 ag-1 -4, D2 PAM-1 -6, D2 ag-2 -1, D2 antagonist 33* and D2 PAM-2 -3.
Screening Cc1ccc(NC(=O)CCNC(=O)Nc2ccccc2)cc1S(=O)(=O)N(C)C returned D2 ag-1 -3, D2 PAM-1 -5, D2 ag-2 0, D2 antagonist 17 and D2 PAM-2 2.
For COc1ccccc1CNc1ncnc2c1c(-c1ccccc1)cn2-c1ccc(Br)cc1 the results were D2 ag-2 0 and D2 PAM-2 11.
Screening C[C@H](N)c1nnc(SCC(=O)c2ccc(Cl)cc2)o1 returned D2 ag-1 1, D2 PAM-1 10, D2 ag-2 2, D2 antagonist 40* and D2 PAM-2 8.
`CCc1ccc(NC(=O)c2cnn3ccccc23)cc1` gave D2 ag-1 -4, D2 PAM-1 -11, D2 ag-2 -1, D2 antagonist 42* and D2 PAM-2 -1.
Cc1ccc([N+](=O)[O-])c(OCCN2CCC(Cc3ccccc3)CC2)c1 was read as D2 ag-1 -3, D2 PAM-1 -16, D2 ag-2 1, D2 antagonist 68* and D2 PAM-2 -32.
For O=C1CC(c2cccc(Cl)c2Cl)c2cc3c(cc2N1)OCCO3 (stereo not given) the results were D2 ag-2 1 and D2 PAM-2 -5.
CCOC(=O)C1(CCOC)CCN(Cc2nc(C(C)C)cs2)CC1 was read as D2 ag-1 1, D2 PAM-1 -9, D2 ag-2 -2, D2 antagonist 33* and D2 PAM-2 -3.
`COc1cc2[nH]c(C(=O)NCCc3ccccc3)cc2c(OC)c1OC` gave D2 ag-1 -1, D2 PAM-1 -24, D2 ag-2 -1, D2 antagonist 79* and D2 PAM-2 -14.
